Sampled rows, rich in hits. Any-hit rate of the full collection: about 7.5%.
KinaseGlo FLuc = blocks Kinase-Glo luciferase, a counter-screen artifact; Potency, µM (top dose mostly 38.3 µM), for inactives: at the top dose activity change, negative = inhibition, hits mostly inhibitors; AID 1379; hit rate 0.28% among 200,000; Q27757; Kinase-Glo luciferase, ATP luminescence, 8 min; note: % is set by controls: 0 for no effect and ±100 for the full control effect; nearly all actives have a fitted effect of over 60% in size
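Kinase-Glo luciferase light output from ATP and luciferin was measured with 10 uM ATP, within the enzyme's linear range. Buffer: 50 mM imidazole pH 7.2, 50 mM KCl, 7 mM MgCl2, 0.01% Tween 20, 0.05% BSA; luminescence read after 8 min at ambient temperature.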
ELG1 genotox = inducers of genotoxicity in HEK293T ELG1-luciferase cells; AID 504466; hit rate 1.3% among 330,000; Potency, µM (titrated, usually from 46 µM), without a hit: top-dose activity change, positive = activation, hits mostly activators; HEK293T ELG1-luciferase reporter, luminescence, 16 h; note: % of control where 0% means no effect; nearly all actives have a fitted effect of over 60% in size
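ELG1-luciferase HEK293T cells, 2,000/well; compound pinned in; 16 hr, 37 °C, 5% CO2; ONE-Glo, 30 min RT; luminescence on CCD imager.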
SMN2 splice enh = increases expression of the SMN2 splice variant; HEK293 SMN2-luciferase splicing reporter, luminescence, 30-36 h; Potency, µM (top dose mostly 46.1 µM), for inactives: at the highest dose activity change, positive = activation, usual class: activators; hit rate 2.8% among 210,000; AID 1458; note: % of control where 0% means no effect; nearly all actives have a fitted effect of over 55% in size
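qHTS luciferase splicing reporter: luminescence rises when SMN2 exon 7 is included in transfected HEK293 cells. Compound exposure lasted 30-36 h at 37C, with 4.5 mM final sodium butyrate as control, followed by a ONE-Glo read.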
Rab9 promoter act = activators of Rab9 promoter; Huh7 Rab9 promoter-luciferase reporter, luminescence, 24 h; Potency, µM (titrated, usually from 9.22 µM), for the others: top-dose activation, negative = inhibition, actives largely listed as activators; hit rate 2.8% among 320,000; note: % of control where 0% means no effect; nearly all actives have a fitted effect of over 60% in size
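Huh7 cells stably carrying a Rab9 promoter-luciferase reporter, 1500 cells per well in OP-MEM I with 10% FBS, treated with compound 24 hours at 37C. Luciferase activity read by luminescence after 10 minutes with Amplite reagent.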
FLuc counter = counter-screen for miR-21 project: firefly luciferase inhibitors or activators | P08659 | Potency, µM (top dose mostly 57.5 µM), inactives show at the highest dose activity change, negative = inhibition, usual class: inhibitors | purified FLuc, Km substrates, luminescence inhibition | hit rate 6.9% among 360,000 | AID 588342;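 note: plate controls were vehicle for no effect and reference inhibitor for full effect; nearly all actives have a fitted effect of over 55% in size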
Target sequence (P08659 whole entry, looked up): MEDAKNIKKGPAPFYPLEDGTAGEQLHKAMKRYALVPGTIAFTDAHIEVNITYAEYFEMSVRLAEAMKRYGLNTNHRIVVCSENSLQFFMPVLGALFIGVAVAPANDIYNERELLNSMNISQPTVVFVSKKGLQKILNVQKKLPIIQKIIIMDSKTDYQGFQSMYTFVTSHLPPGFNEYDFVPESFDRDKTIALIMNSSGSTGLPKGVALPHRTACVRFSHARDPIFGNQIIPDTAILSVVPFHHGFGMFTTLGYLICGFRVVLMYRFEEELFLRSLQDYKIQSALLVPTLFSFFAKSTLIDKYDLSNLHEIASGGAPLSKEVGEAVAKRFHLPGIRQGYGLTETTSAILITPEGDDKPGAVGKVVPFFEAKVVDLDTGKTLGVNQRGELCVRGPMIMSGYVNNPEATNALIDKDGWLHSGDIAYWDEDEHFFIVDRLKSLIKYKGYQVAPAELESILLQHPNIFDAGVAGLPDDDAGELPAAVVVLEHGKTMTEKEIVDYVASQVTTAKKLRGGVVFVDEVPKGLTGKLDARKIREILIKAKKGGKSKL
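Biochemical qHTS of compounds, final roughly 60 µM downward over six points, against 10 nM purified firefly luciferase using Km concentrations of substrates (10 uM D-luciferin, 10 uM ATP) in Tris acetate pH 7.5 buffer; luminescence output.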
NPC1 prom act = NPC1 promoter activation; Huh7 NPC1 promoter luciferase reporter, 24 h; Potency, µM (top dose mostly 9.22 µM), for the others: at the top dose activation, usual class: activators; hit rate 2.4% among 320,000; AID 485313; note: % of control where 0% means no effect; nearly all actives have a fitted effect of over 60% in size
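In 1536-well qHTS, Huh7 cells harboring an NPC1 promoter–luciferase construct received compound for 24 h; activation was quantified by luminescence following luciferase reagent addition.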
Numbers without * were called inactive; ? = inconclusive; nt = no result shown; [ ] = another dose, or the depositor's remark. Calls come from the whole dose curve; as a rule, active = well fitted curve in the direction sought with a large enough effect; inconclusive = small, poorly fitted or top-dose-only effect, or another doubt; inactive = no such curve, though single readings can be large; an effect the other way counts as inactive or inconclusive. Potency is the fitted concentration of half-maximal effect.

SMILES	KinaseGlo FLuc	ELG1 genotox	SMN2 splice enh	Rab9 promoter act	FLuc counter	NPC1 prom act
O=C(Nc1ccc(C(=O)OCc2cc(=O)n3c4c(sc3n2)CCCC4)cc1)c1cccc(F)c1	nt	nt	nt	nt	-1%	nt
NC(=O)C1CCN(C(=O)c2ccc(NC(=O)c3nsc4ccccc34)cc2)CC1	nt	nt	nt	nt	1.7µM*	nt
COC(=O)c1cc(=O)c(O)c2c(O)c(O)ccc2c1	-3%	nt	-21%	nt	nt	nt
CC(C)(C)c1ccc(C(=O)N2CCCN(C(=O)c3ccc(C(C)(C)C)cc3)CC2)cc1	1%	-7%	-38%	-8%	-8%	-2%
CS/C(N)=N/N=C/c1ccc([N+](=O)[O-])cc1	-5%	?	7%	?	21µM*	2.8µM*
COc1ccccc1CNC(=O)Cc1csc2nc(-c3ccc(Cl)cc3)cn12	nt	nt	nt	nt	-18%	nt
COc1ccc(NC(=O)CCSc2nc(-c3ccco3)cc(C(F)(F)F)n2)cc1	nt	nt	-7%	nt	0%	nt
COc1ccc(CCNC(=O)C(C)n2nc(C)c3sc4ccccc4c3c2=O)c(OC)c1 (stereo not drawn)	nt	nt	nt	nt	9.5µM*	nt
Cc1ccc(CN=c2c([N+](=O)[O-])nn(-c3ccc4c(c3)OCCO4)n2O)cc1	-8%	?	nt	?	12µM*	?
O=C(COC(=O)c1c2c(nc3ccccc13)CCCC2)c1cccs1	1%	-8%	-6%	2%	11µM*	11%
C/C(=N\OCC(=O)Nc1ccccc1C(=O)O)c1cccs1	nt	2%	nt	16%	21µM*	13%
Cc1cccc(/C=C2\Oc3cc(OS(C)(=O)=O)ccc3C2=O)c1	-1%	9%	-13%	16%	17µM*	22%
COc1ccc(OC)c(N/C(C)=C/C(=O)c2ccncc2)c1	nt	-11%	nt	6%	2%	-6%
O=C(Nc1nnc(-c2ccc(Br)cc2)o1)c1ccco1	nt	6%	nt	?	2.7µM*	22%
CC1CCCCN1c1csc2ccc(F)cc2c1=O (stereo not drawn)	nt	nt	nt	nt	7.6µM*	nt
CCOC(=O)c1[nH]c2ccccc2c1NC(=O)c1cc(OCC)c(OCC)c(OCC)c1	nt	nt	6%	nt	0%	nt
Brc1cccc(-c2cnco2)c1	2%	3%	nt	-4%	-1%	-6%
Nn1c(SCc2ccccc2F)nnc1-c1cccnc1	nt	?	nt	2.2µM*	?	?
Cc1cc(NC(=O)c2ccc(S(=O)(=O)N(C)C)cc2)no1	0%	9%	22%	-1%	-16%	-1%
Cc1nc(N)sc1N=Nc1ccc(F)cc1	-2%	12µM*	12%	?	12µM*	?
COCCn1c(SCC(=O)c2ccc3c(c2)OCCO3)nnc1-c1ccco1	-8%	-10%	18%	2%	-13%	-4%
O=C(Nc1nccs1)c1ccc(COc2ccc(Cl)cc2)o1	0%	nt	-4%	nt	?	nt
COc1ccc(-n2nc([N+](=O)[O-])c(=NCc3ccc4c(c3)OCO4)n2O)cc1	-2%	?	?	?	?	2.2µM*
COc1ccc(NC(=O)Cn2c(=O)oc3cc(S(=O)(=O)N4CCCC4)ccc32)cc1OC	nt	nt	-6%	nt	-3%	nt
CCN=C1NN=C(c2cc(C)n(Cc3ccco3)c2C)CS1	-2%	?	-82%	-19%	0.21µM*	-20%
CS(=O)(=O)c1ccc2nc(NC(=O)c3cccc(Cl)c3)sc2c1	nt	12%	nt	1%[1.84 µM]	?	17%
CN(C)C(CNC(=O)CCNC(=O)c1ccc(Cl)cc1)c1ccco1 (stereo not drawn)	nt	-2%	nt	-4%	3%	2%
O=C(Nc1nc2c(s1)CCCC2)C1CCCN1C(=O)c1cccs1 (stereo not drawn)	12%	2%	0%	-1%	2%	2%
